Screening data as filed in PubChem.
An excerpt weighted towards active compounds, which were near 18% of everything screened.
IL1B secr inh – blocks inflammasome-driven IL-1 beta release | actives 4.7% (n = 360,000) | THP-1 LPS/ATP IL-1B secretion, AlphaLISA, 16 h; hits give low values | activity change, % at 57.5 µM | AID 743279; in the data active = activity change below about -50%; inconclusive = mostly about -30% to -49%; also: % is scaled to controls: 0 for no effect and ±100 for the full control effect
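Secreted IL-1B measured by AlphaLISA bead assay after 16 h compound exposure of THP-1 cells; compounds (final up to 57.5 uM) added 1 h before LPS (250 ng/mL) and ATP (1.25 mM) stimulation; lower signal means less secretion.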
TGFb SMAD3 inh – inhibitors of TGF-b signaling; AID 588855; actives 1.2% (n = 410,000); HepG2 CAGA-GFP TGF-b/SMAD3 reporter, GFP fluorescence, 18 h; TGF-beta stimulated, 500 pg/mL final; Potency, µM (doses to about 46.1 µM), inactives show top-dose activity, negative = inhibition, hits mostly inhibitors; also: potency is read from the fitted curve at half-maximal effect; % is scaled to controls: 0 for no effect and ±100 for the full control effect; nearly all actives have a fitted effect of over 65% in size
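Using HEPG2 CAGA-GFP reporter cells at 1000 cells/well, we pinned test compounds, stimulated with recombinant TGF-beta (500 pg/mL final) and measured total well GFP after 18 h.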
TDP1 cell CPT – DT40-hTDP1 cell growth loss with CPT | chicken DT40 Tdp1-/-;hTDP1 cells + 20 nM CPT, ATP luminescence, 48 h | Potency, µM (series often up to 46.2 µM), for inactives: at the top dose activity change, negative = growth inhibition, actives largely listed as inhibitors | actives 12% (n = 420,000) | AID 686979; also: potency is read from the fitted curve at half-maximal effect; % is scaled to controls: 0 for no effect and ±100 for the full control effect; nearly all actives have a fitted effect of over 55% in size
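Chicken DT40 Tdp1-/- cells stably complemented with human TDP1 were seeded at 400 cells/well in medium containing 20 nM camptothecin, exposed to pin-transferred compounds, and grown at 37 °C for at least 48 hr. Viability was read as ATP luminescence.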
DT40 TDP1 no CPT – qHTS for Inhibitors of human tyrosyl-DNA phosphodiesterase 1 (TDP1): qHTS in cells in absence of CPT; DT40 Tdp1-/- hTDP1 cells, no CPT, ATP luminescence, 48 h; Potency, µM (titrated, usually from 46.2 µM), inactives show at the top dose activity change, negative = growth inhibition, most hits filed as inhibitors; actives 15% (n = 420,000); AID 686978, 2013; also: potency is read from the fitted curve at half-maximal effect; % is scaled to controls: 0 for no effect and ±100 for the full control effect; nearly all actives have a fitted effect of over 55% in size
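Cells were dispensed at 400 per well, compounds added by pin tool, plates incubated ≥48 hr at 37 °C, then CellTiter-Glo added for 30 min at room temperature before luminescence reading. Line: DT40 Tdp1-/- complemented with hTDP1; camptothecin omitted.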
TDP1 block – blocks human tyrosyl-DNA phosphodiesterase 1 | Potency, µM (titrated, usually from 130 µM), without a hit: at the top dose activity change, negative = inhibition, usual class: inhibitors | Q9NUW8 | actives 0.28% (n = 350,000) | recombinant TDP1, AlphaScreen DNA substrate cleavage; also: potency is read from the fitted curve at half-maximal effect; % is scaled to controls: 0 for no effect and ±100 for the full control effect; nearly all actives have a fitted effect of over 40% in size
Target sequence (Q9NUW8 whole entry, looked up): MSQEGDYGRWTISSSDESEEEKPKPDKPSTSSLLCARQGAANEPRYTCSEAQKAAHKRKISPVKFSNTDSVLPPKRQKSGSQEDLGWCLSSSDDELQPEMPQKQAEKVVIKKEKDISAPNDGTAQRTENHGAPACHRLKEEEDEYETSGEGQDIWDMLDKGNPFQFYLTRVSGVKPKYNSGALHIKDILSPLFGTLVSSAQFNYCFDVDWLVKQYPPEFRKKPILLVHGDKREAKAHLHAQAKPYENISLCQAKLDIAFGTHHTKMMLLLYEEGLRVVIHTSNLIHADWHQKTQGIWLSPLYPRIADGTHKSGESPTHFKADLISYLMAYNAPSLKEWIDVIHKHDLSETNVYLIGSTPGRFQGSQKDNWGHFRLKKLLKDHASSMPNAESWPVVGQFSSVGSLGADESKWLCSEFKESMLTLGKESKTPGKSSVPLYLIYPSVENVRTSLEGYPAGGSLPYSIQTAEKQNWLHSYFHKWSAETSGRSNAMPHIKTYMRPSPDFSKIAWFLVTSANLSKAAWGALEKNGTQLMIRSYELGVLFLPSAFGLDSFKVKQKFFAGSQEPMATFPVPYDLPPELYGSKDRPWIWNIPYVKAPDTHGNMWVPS
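Tdp1 1 nM final; 15 min RT w/ cpd; substrate 15 nM, 5 min; beads 10 ug/ml, 10 min; AlphaScreen read. Neg ctrl: no enzyme.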
HepG2 tox – HepG2 cytotoxicity, counter-screen for TGF-b inhibitors. HepG2 CAGA-GFP viability, ATP luminescence, 18 h. Potency, µM (highest dose often 46.1 µM), for the others: at the highest dose activity change, negative = cytotoxicity, usual class: cytotoxic. AID 588856. actives 0.76% (n = 410,000); also: potency is read from the fitted curve at half-maximal effect
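HepG2 CAGA-GFP cells (1000/well, DMEM with 1% FBS) received compound, then TGF-beta at 500 pg/mL final, and were incubated 18 hours at 37 degrees C. Viability was read by CellTiter-Glo luminescence. Media-only wells were set as complete cell-killing and DMSO as no toxicity.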
* marks the source's active call; other numbers are inactive results; ? = inconclusive; / = not tested or not shown; ! = not active in a repeat; [ ] = remark or other dose. Unless noted, calls follow the shape of the dose curve; as a rule, active = well fitted curve in the direction sought with a large enough effect; inconclusive = small, poorly fitted or top-dose-only effect, or another doubt; inactive = no such curve, though single readings can be large; an effect the other way counts as inactive or inconclusive.

SMILES	IL1B secr inh	TGFb SMAD3 inh	TDP1 cell CPT	DT40 TDP1 no CPT	TDP1 block	HepG2 tox
CCC1(C)Cc2ccccc2/C(=C/C(=O)N2CCCCC2)N1 (stereo unspecified)	-11	?	18µM*	21µM*	2%	-16%
CCOC(=O)C1=C[C@@H](C(C)(C)C)N(S(=O)(=O)c2ccc(C)cc2)[C@H]1c1ccc(F)cc1	25	?	18µM*	23µM*	/	-27%
Cc1ccc(S(=O)(=O)N2CCCN(c3nc4cc(C)ccc4cc3C#N)CC2)cc1	31	-24%	?	?	/	-19%
CC(C)(C)c1cc(NC(=O)Nc2ccccc2)no1	-54*	-28%	?	-24%	/	-23%
CC1=CCC(C(C)(C)O)CC1 (stereo unspecified)	/	/	4%	-3%	4%	/
Cc1cc(C)cc(NC(=O)CN2CCCN(S(=O)(=O)c3ccc(Br)s3)CC2)c1	?	-16%	?	?	6%	6%
CCCCn1c(SCC(=O)NC2CC2)nc2cc(C(=O)OC)ccc2c1=O	23	-8%	-15%	-22%	/	-4%
COc1ccc(-c2[nH]c3ccccc3c2SCCNC(=O)c2ccc(S(=O)(=O)N(C)C)cc2)cc1	/	0%	3.3µM*	2.6µM*	12%	-4%
Cn1c2ccsc2c2cnn(Cc3ccccc3F)c(=O)c21	/	/	/	/	-3%	/
Cc1cc(/C=C(\C#N)C(N)=O)c(C)n1-c1ccc(N2CCOCC2)c([N+](=O)[O-])c1	0	-19%	23µM*	23µM*	7%	-35%
COc1ccccc1-c1ccnc(-n2ncc(C(=O)NC3CCCN(Cc4ccccc4)C3)c2C)n1 (stereo unspecified)	/	/	10%[9.04 µM]	-28%	/	/
Cc1ccc(S(=O)(=O)N2CCC(C(N)=O)CC2)cc1[N+](=O)[O-]	5	-4%	10%	1%	/	-1%
O=C(NCc1ccccc1Cl)c1[nH]c(C(F)(F)F)nc1-c1ccccc1	0	?	-9%	?	/	-63%
Cc1cc(C)c2[nH]c(=O)c(CN(CC3CCCO3)C(=S)Nc3ccccc3)cc2c1 (stereo unspecified)	16	12%	?	?	0%	0%
Cc1ccc(NC(=O)c2nc(S(C)(=O)=O)ncc2N(Cc2ccco2)Cc2ccccc2F)c(C)c1	/	-28%	12µM*	9.2µM*	6%	-24%
CC(OC(=O)c1ccc(Cl)c(S(=O)(=O)N2CCCC2)c1)C(=O)NC1CCCCC1C (stereo unspecified)	/	/	/	/	3%	/
Cc1cc(OC(C)C(=O)N(Cc2ccco2)C2CCS(=O)(=O)C2)cc(C)c1Cl (stereo unspecified)	-28	-18%	?	21µM*	/	-32%
CC(C)NS(=O)(=O)c1ccc(CCC(=O)N2CCC(C(N)=O)CC2)cc1	24	20%	-1%	-2%	11%	4%
CCc1nc2c(OCc3cccc(Cl)c3)cccn2c1N(C)C(=O)CC(C)C	2	-3%	?	21µM*	/	-16%
Cc1ccc(S(=O)(=O)N2CCCCC2)cc1C(=O)N1C(C)CCCC1C (stereo unspecified)	1	-4%	?	13µM*	3%	-12%
Cc1ccc(NC(=O)CN(C)C(=O)CNC(=O)c2sc3ccccc3c2Cl)cc1	/	0%	?	?	/	0%
COc1ccc(CCN(CC(=O)NCc2ccc(F)cc2)C(=O)c2snc(C(N)=O)c2N)cc1OC	-16	0%	-2%	-21%	13%	0%
CCOc1cccc(CNc2ccc(O)cc2)c1OCc1ccccc1Cl	-5	13µM*	13µM*	12µM*	8%	16µM*!
COc1ccc(C2NC(=O)Cc3cc(OC)c(OC)cc32)cc1OC (stereo unspecified)	0	0%	-22%	-17%	-2%	3%
COCOc1ccc(/C=C2/Oc3cc(OCOC)cc(OCOC)c3C2=O)c(OCOC)c1	-12	47%	13µM*	23µM*	/	-31%
SMILES	IL1B secr inh	TGFb SMAD3 inh	TDP1 cell CPT	DT40 TDP1 no CPT	TDP1 block	HepG2 tox
C=CCn1c(Cc2ccccc2)nc2c(cnn2-c2ccccc2)c1=O	14	?	?	23µM*	/	-29%
O=c1c2ccccc2ncn1-c1ccc(Cl)cc1[N+](=O)[O-]	-2	3%	?	?	3%	4%
CCN1CCN(c2ccc(S(=O)(=O)N3CCCCC3)cc2NC(=O)COc2ccc(F)cc2Cl)CC1	?	-17%	21µM*	?	6%	-30%
COC(=O)CCC/C=C1/SCC(NC(=O)c2ccccc2)C1=O (stereo unspecified)	3	?	26µM*	16µM*	2%	-1%
NC(=S)c1c(Cl)cc(C(F)(F)F)cc1Cl	6	-11%	2%	-1%	0%	12%
CCOC(=O)c1[nH]c2ccc(OC)cc2c1NC(=S)N1CCN(c2ccc(F)cc2)CC1	26	-22%	-2%	-10%	-2%	-5%
Cc1ccc(-c2[nH]c3ccccc3c2SCCNC(=O)c2cc3ccccc3oc2=O)cc1	0	-29%	?	?	7%	-35%
Cc1ccc(NS(=O)(=O)c2ccc(F)cc2)cc1C	/	/	/	/	1%	/
Cc1ccc(CN2CCC(c3cc(-c4cccs4)n[nH]3)CC2)cc1	-86*	-20%	?	?	3%	-26%
COC(=O)c1c(NC(=O)c2ccc(S(=O)(=O)N3CCCCC3)cc2)sc2c1CCN(C)C2	/	45%	4.6µM*	4.6µM*	-8%	-29%
O=C(CSc1n[nH]c(=O)n1C1CC1)Nc1cc(Cl)ccc1Oc1ccccc1	-15	-13%	16µM*	15µM*	8%	-26%
CCC1CN(C(=O)Nc2cc(C)ccc2OC)c2cc(Cl)ccc2O1 (stereo unspecified)	/	0%	?	-53%	0%	-13%
